# Results reported in PubChem BioAssay (NCI).
# Compounds without any hit were thinned out: in the full panel of roughly 83,000, 20% have a hit.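 Step 1: grow cells in 96-well plates. Step 2: add test compound at a single concentration. Step 3: incubate 48 h. Step 4: record percent growth.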 Unmarked numbers belong to inactive results. The source made the active and inactive calls. How the source made its calls: active means growth percent below 10; inactive means the rest.
# Legend:
# Assay in all cases: NCI-60 one-dose screen, 48 h (100 = growth as untreated, 0 = no growth, -100 = all killed)
# Conditions in all cases: 10 µM unless noted
# DU-145 prostate = tested on: DU-145 prostate
# K-562 leukemia = tested on: K-562 leukemia
# MALME-3M melanoma = tested on: MALME-3M melanoma
# MDA-MB-231 breast = tested on: MDA-MB-231 breast
# RXF 393 renal = tested on: RXF 393 renal
# SF-268 CNS = tested on: SF-268 CNS
# SF-295 CNS = tested on: SF-295 CNS
# SF-539 CNS = tested on: SF-539 CNS
# UACC-257 melanoma = tested on: UACC-257 melanoma
# M14 melanoma = tested on: M14 melanoma
SMILES,growth (DU-145 prostate),growth (K-562 leukemia),growth (MALME-3M melanoma),growth (MDA-MB-231 breast),growth (RXF 393 renal),growth (SF-268 CNS),growth (SF-295 CNS),growth (SF-539 CNS),growth (UACC-257 melanoma),growth (M14 melanoma)
COc1cccc2nc(Nc3cccc(NC(=O)c4cc(N5CCOCC5)cc(C(F)(F)F)c4)c3)ccc12,59.9%,45%,91.3%,93.3%,51.4%,59.9%,58.4%,82%,57.1%,52.5%
Cc1ccccc1N1C(c2ccccc2)=NNC12C=CC(=O)c1c(O)cccc12 (stereo not given),94.9%,63.3%,75.1%,73.5%,115%,76.7%,54.5%,76.2%,45.3%,75.5%
CCN1CCN(Cc2ccc(NC(=O)c3nc4ccc5[nH]ncc5c4c4c3CCCC4)cc2C(F)(F)F)CC1,-57.8% (active),-44.5% (active),-79.3% (active),-72.1% (active),-87.4% (active),27.4%,-54.2% (active),-93.7% (active),-63.9% (active),-75.4% (active)
COc1ccc(C2C3CCc4ccccc4C3=NN2C(=O)c2cc(OC)c(OC)c(OC)c2)cc1O (stereo not given),111%,52.7%,77.2%,103%,56.8%,105%,91.2%,101%,110%,101%
COc1ccc(/C=C(/C(=O)N2CCN(c3ccccc3)CC2)c2cc(OC)c(OC)c(OC)c2)cc1N,15.2%,6.11% (active),66.3%,22.1%,-1.82% (active),46.6%,7.2% (active),-17.4% (active),69.2%,1.47% (active)
COC(=O)CNS(=O)(=O)c1ccc2c(c1)Cc1cc(S(=O)(=O)NCC(=O)OC)ccc1-2,113%,100%,100%,105%,108%,102%,100%,97.2%,97.6%,103%
O=C(Nc1ccc2[nH]c3ccccc3c2c1)c1ccccc1Cl,75%,10% (active),35.3%,40.3%,26.5%,63%,10.7%,51.7%,83.1%,26.2%
CNC(=O)c1cc(Oc2ccc(NC(=O)c3nc(S(C)(=O)=O)sc3-c3ccc(F)cc3)cc2)ccn1,-57.5% (active),86.8%,94.5%,119%,104%,98.8%,95.3%,97.4%,65.7%,87.8%
O=C(Cn1nncc1CN1C(=O)CSC1=O)Nc1ccc(F)cc1,105%,104%,97.5%,109%,108%,94.7%,103%,97.8%,107%,102%
CNC(=O)c1cc(Oc2ccc(NC(=O)c3[nH]c(SC)nc3-c3ccc(F)cc3)cc2)ccn1,59.6%,7.07% (active),-7.31% (active),62.9%,70.9%,72.5%,46.3%,65.5%,33.1%,12.7%
Cc1cc(C)c2c(n1)sc1c(Nc3ccc(Cl)cc3Cl)ncnc12,20.3%,42.9%,53.4%,58.7%,28.8%,17.9%,14.3%,4.9% (active),36.4%,-34.3% (active)
C[C@@H]1C[C@H](N)C[C@H](c2ccncc2NC(=O)c2ccc(F)c(-c3c(F)cccc3F)n2)C1,80.4%,11.4%,-20.6% (active),59.1%,23.2%,58.9%,71.9%,70.2%,-69.4% (active),-30.8% (active)
CCCCn1cnc(-c2cc(-c3ccccc3)cc(C(F)(F)F)c2)n1,106%,95.9%,89.6%,106%,99.9%,104%,102%,103%,96.7%,98%
CCSc1ccc([C@@H]2[C@@H](N)C(=O)N2c2cc(OC)c(OC)c(OC)c2)cc1,23.7%,7.64% (active),63.8%,41%,-17% (active),54.6%,10.2%,-22.6% (active),67.7%,-15.5% (active)
c1ccc2c(Cc3csc4ccccc34)csc2c1,110%,23.8%,81.9%,94.9%,83.6%,104%,69.2%,91.4%,93.5%,67.7%
CC1=NOCC(=O)N1,111%,92.1%,117%,102%,103%,107%,87.7%,99.3%,101%,103%
CC(C)NCCCCCNc1cc(O)cc2cccnc12,93.2%,67.6%,23.8%,26.6%,74.7%,89.2%,77.4%,71.5%,111%,88.2%
Cc1ccc2cc3c(NC(=O)c4cccnc4)nn(C)c3nc2c1,100%,85.8%,99.1%,83.8%,89.3%,97.3%,101%,97.1%,99.3%,93.3%
Cc1nc2ccc(Nc3nc(N4CCOCC4)nc(N4CCN(C)CC4)n3)cc2n1Cc1ccccc1,98.4%,29.3%,65.7%,68.5%,61.1%,68.8%,90.1%,76.5%,82.5%,83.4%
CCN(CC)CCCC(C)Nc1cnc(C(=O)Nc2ccc(Cl)c3cccnc23)cn1 (stereo not given),53.1%,-45.8% (active),-71.8% (active),-29.7% (active),18.7%,35.8%,63%,-73.6% (active),-33% (active),-73.1% (active)
CC(=O)N(C)c1ccc(Nc2cc(C)[nH]c3ccc4ncnc4c23)cc1,46.5%,29.5%,82.4%,87.7%,41.7%,55%,76.5%,40.7%,48.2%,76.9%
O=C(/C=C/c1cn(-c2ccccc2)nc1-c1cccc(Nc2ccnc3cc(Cl)ccc23)c1)c1ccc2c(c1)OCO2,76.8%,66.8%,38%,72.7%,95.2%,89.7%,115%,95.7%,95%,111%
CC(C)NC(=O)OCC#CCOC(=O)NC(C)C,111%,87.9%,92.6%,103%,113%,110%,82.8%,109%,105%,101%
CC(=O)Nc1nonc1-c1nc2ccccc2n1Cc1ccc(C(C)(C)C)cc1,79.9%,30.2%,90.5%,92.8%,65.8%,67.2%,79.6%,89%,92%,92%
Cc1ccc2oc(=O)cc(-c3nc4ccc([N+](=O)[O-])cc4[nH]3)c2c1,76.4%,48.7%,62.9%,64.2%,46.7%,62.1%,49.3%,54%,62.2%,64.4%
COc1cc(-c2csc(NC(=O)Nc3cccc(C(F)(F)F)c3)n2)cc(OC)c1OC,55.9%,31.6%,88.3%,63.8%,71.4%,65%,21.7%,67.1%,83.2%,47.8%
COc1ccc(NC(=O)/C=C/c2ccc(NC(=O)N3CCCC3)cc2)cn1,106%,99.4%,96.8%,97.5%,109%,101%,99.8%,97%,103%,103%
